Experimental data from the supplement of paper PMC6555819.

Tests used:
Assay in all cases: PBM binding z-score (relative to random genomic background probes); higher = stronger binding; sequences stand for … in GC…GCGATTGACAGCGTAGAATGAAGG
[1] = test system: FXR:RXRa (NR concentration 270 nM, RXRa partner concentration 90 nM)
Outline: (§1)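 The probes on custom Agilent 4×180K protein-binding microarrays were double-stranded, with 34-nt variable regions bearing direct-repeat seeds, single-nucleotide variants, half-site ablations and random human genomic background sequences. Incubation lasted 1 h with ligand-free nuclear receptor dimers in PBS pH 7.4, 2% milk, 0.02% Triton X-100, 1 mM DTT, 0.2 mg/mL BSA and 0.4 mg/ml salmon testes DNA. Antibodies against each partner (one per run) detected bound dimers, and fluorescence scans were regression-normalized. Binding z-scores take the random background probes as reference.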

[2] = test system: LXRa:RXRa (NR concentration 270 nM, RXRa partner concentration 90 nM)
Outline: as §1

[3] = test system: LXRa homodimer (NR concentration 270 nM)
Outline: as §1

[4] = test system: LXRb:RXRa (NR concentration 270 nM, RXRa partner concentration 90 nM)
Outline: as §1

[5] = test system: LXRb homodimer (NR concentration 270 nM)
Outline: as §1

[6] = test system: PPARa:RXRa (NR concentration 270 nM, RXRa partner concentration 90 nM)
Outline: as §1

[7] = test system: PPARg:RXRa (NR concentration 180 nM, RXRa partner concentration 90 nM)
Outline: as §1

[8] = test system: PPARg:RXRa 270nM:90nM, anti-RXR (NR concentration 270 nM, RXRa partner concentration 90 nM)
Outline: as §1

[9] = test system: PPARg:RXRa 30nM:10nM, anti-RXR (NR concentration 30 nM, RXRa partner concentration 10 nM)
Outline: as §1

[10] = test system: PPARg:RXRa 90nM:30nM, anti-RXR (NR concentration 90 nM, RXRa partner concentration 30 nM)
Outline: as §1

Sequence	PBM binding z-score [1]	PBM binding z-score [2]	PBM binding z-score [3]	PBM binding z-score [4]	PBM binding z-score [5]	PBM binding z-score [6]	PBM binding z-score [7]	PBM binding z-score [8]	PBM binding z-score [9]	PBM binding z-score [10]
CCTCGGACGACAGAAGGTCAGAGCTGTCCGCTTT	1.1	1.53	0.0414	1.18	-0.358	1.83	-0.153	-0.0801	-1.06	-0.472
TTACCACGGTGAGCTGAGGTCGTTGATCCAACTC	0.647	0.233	-0.365	0.375	-1	0.798	-0.279	0.206	-0.397	-0.177
TCTTGTAGATCAAGCAGGTTAAGACAGCCTGAGT	0.233	0.271	-0.132	0.33	-0.3	0.76	0.0477	1.3	2.29	1.76
TCATATAGGGAAATGCTAGGTGAAAGTCCGATCT	1.31	0.732	0.053	0.609	-0.0156	0.83	0.563	2.3	3.82	2.91
TCTCAGAGGACACGAAAGGTCAGAGCTCGACATC	3.13	4.15	3.56	3.12	0.409	3.52	1.66	3.01	3.08	2.85
GCATTTAGGTAATACAAGGTGAAAGTCCGATTGT	1.45	1.54	0.274	0.493	-0.034	1.27	0.514	1.03	0.425	0.682
TCATACAGGTAATACAGGTGAAAGTCGGCATCTA	0.813	1.42	0.615	1.31	0.285	1.88	0.982	2.34	3.85	3.1
ATCTCTAAGTAAAAGTTCAGTGAATCCCGAGGAT	0.433	1.11	1.36	0.807	1.04	1.6	1.9	3.87	2.04	3.47
TTACCAAGGTGAAAGGTCGTTGGTGCACGCCTTG	4.28	3.47	0.325	2.87	-0.67	5.54	8.98	8.05	6.8	8.19
CGAACTAGGTCAAGGACAGTTAATCTCCGCACGC	3.29	2.36	0.153	1.58	-0.0529	4.46	7.29	6.38	3.78	5.73
ATATGTAGGTTACATCCAGGTCATTCAGGCTATG	2.67	4.56	3.72	3.08	0.989	4.38	5.7	4.88	2.67	4.04
GCTTGCAGATCAAGGTTAAGAAAGACTAAGCTAA	-0.109	0.424	-0.386	0.358	-0.936	1.25	0.0724	0.872	0.0105	0.351
GCGACTGGGGCAAAGCAGGTCACCATAAGGTTGG	0.839	1.93	-0.00602	1.53	-1.06	3.18	2.77	2.65	0.521	1.7
ATCACTAGGTAAAAGTTCAGTGAATCCCGAGGAT	0.841	1.47	1.23	0.945	0.59	4.85	8.25	8.67	7.65	9.23
CAAACTAGGTCAAGACGTCAAAGTCCGCTTCCCG	3.84	2.6	0.426	1.79	0.329	4.81	7.43	6.72	4.47	6.25
GCTGCTAGGTCAACTCATGGTCAGCTAAAGCTCG	4.3	2.9	0.227	2.29	0.577	3.73	2.73	3.12	0.277	1.79
GTACCAAGGTGAATCGGTCGTTGATGAGTAGGCG	0.346	0.0414	-0.326	-0.181	-0.693	1.05	0.567	0.624	-0.427	0.0488
CTACCAAGGTGAACAAGGTCATTGATTACTATTC	3.73	3.77	2.33	3.63	-0.00581	3.92	2.24	2.85	0.479	1.65
GCTGCTAGGTCAACTGATGCTCAGCTAAAGCTCG	4.03	2.63	-0.106	1.88	-0.349	3.79	2.66	3.35	0.299	2.26
CCTATTAGTTGACCATAAGGGCAACTGAAGCTCG	1.03	0.424	0.44	0.496	0.545	0.479	0.379	0.673	0.177	0.597
GCTACTGGGGCATCAGCAGGTTACCATAACTTAA	-0.035	-0.127	-0.19	0.88	-0.858	1.74	2.37	2.01	0.134	1.34
TTACCAAGGTGAAGGTGGTTGATCCCTCTGTAGA	0.468	0.457	-0.29	0.0076	-0.769	1.41	0.605	1.37	0.889	1.13
AGTCAAAGTTCACTAGGTAACGTAAGATTCAGCT	5.37	5.1	3.04	3.17	1.11	5.11	7.61	6.5	3.74	6.12
ACATGTAGGTTATCGGGTCATTCAGTTTGCGCAT	3.45	3.33	1.98	3.33	1.7	4.49	6.1	5.23	2.59	4.9

Sequence	PBM binding z-score [1]	PBM binding z-score [2]	PBM binding z-score [3]	PBM binding z-score [4]	PBM binding z-score [5]	PBM binding z-score [6]	PBM binding z-score [7]	PBM binding z-score [8]	PBM binding z-score [9]	PBM binding z-score [10]
GGAATGAGGGCATTCGAGTTGATAGCATGGCGAT	1.71	2.3	-0.453	0.478	-0.43	2.13	1.46	1.52	0.439	1.05
ATATGTTGGTTAAGGGTCATTCAGGTTGGTTCGC	4.33	4.39	2.88	4.31	1.83	4.83	6.96	7.58	6.29	7.73
CAAACTAGGTCACCCGAAGGTCAAAGTCCGCATG	6.1	6.03	4.86	5.07	1.57	6.24	9.64	8	5.77	7.5
ATCTCTAGGTAAATTTCAGTGAAAGATCGATAGA	0.175	0.31	0.359	0.199	0.934	0.102	0.408	0.671	0.581	0.833
CGTCAAAGTTCAAGGTAACGAAACAGAAAGCAGC	6.35	5.77	2.25	3.3	0.914	4.7	4.6	5.48	2.22	4.42
ATATGTAGGTTATGGGGTCATTCAGTTTGCGCAT	5.54	5.12	3.61	5.55	2.36	5.91	8.65	7.03	5.67	7.31
CGTCCAAGGTCAGAGAGTTCAGTGAATGCCGAGT	5.22	4.79	3.36	3	-0.278	3.89	2.14	2.83	0.445	1.82
AGTCCAAGTTCATCTAGGTAACGTAAGATATGCT	3.42	3.23	1.19	1.62	0.287	2.59	1.45	1.61	0.523	0.991
ATCTCTAGGTAACAAGTTCAGTGAAAGAGAGGAC	0.883	1.09	0.507	0.886	1.21	1.82	1.52	1.92	0.986	1.73
CCTACTGGGGCAAAGGTTACCATACTCAGTACGA	1.74	1.84	0.187	2.41	-0.355	6.15	12.1	10	12.4	12.2
ATCTCTAGGTAAAAGTTCAGTGCATCCCGAGGAT	0.914	1.67	1.72	0.979	0.86	4.39	8.17	7.48	7.56	8.52
GCAGATAGGTAATACAAGGTGAAAGTCCGATTGT	1.42	2.24	0.134	0.475	-0.791	1.04	0.544	0.592	0.199	0.421
ATCGAAAGGTCGTGAGGTTAGTATACAGAAAGGC	5.61	4.18	0.638	3.63	0.777	5.04	3.95	4.19	1.92	3.08
CCTACTGAGCCATCAGGTCATTGATATCAACGTT	1.58	1.47	2.08	2.26	0.649	1.79	0.302	0.843	0.137	0.472
TCTGCTAGGTGAGTTGGTCAGCTAACGAGCTGCC	-0.433	-0.56	-0.902	-0.937	-0.888	-0.304	-0.825	0.406	0.873	0.748
CTCGAAAGGTCGTGCTCAGGTGAGTGTACCAAAC	5.56	4.02	0.294	3.22	0.22	4.73	2.35	4.01	1.05	2.56
AGTCAAAGTTCAGGACGAGCTAACGTAAAGCACG	3.87	3.76	0.971	1.55	0.0911	3.08	4.04	4.89	2.01	4.19
TCTTGTAGATCAACAGGAGGTTAGGAAAGATCGA	-0.355	-0.0525	-0.326	0.179	-0.324	0.641	-0.123	1.06	2.59	1.79
TCTAGATGGTCACGGAGGTCACACACGACGGGTA	3.7	3.91	2.8	3.49	0.481	4.04	3.59	4.36	3.7	4.04
TCTCGGAGGACACGAAGGTCACAGCTTTCCAGAG	2.69	2.82	1.52	2.65	-0.279	3.64	1.64	3.1	2.74	2.74
ACTAGCAGGCTAAGGGTCACTCAAGATTAGTCCG	2.37	2.99	-0.0624	2.72	-0.651	4.35	6.55	6.82	6.03	7.57
TCTTGTAGATCAATAGAGGTCAAGAAAGTGCGCT	3.34	5.24	3.98	4.27	1.1	4.19	1.36	3.32	3.08	3.18
CCTACTGGGCCATCAGGGCATTGATATCAACGTT	-0.583	-0.856	-0.715	-0.817	-0.886	0.0503	1.16	1.68	-0.00697	0.846
CATACAGGGTCAGCTAGGCCAGAGCAGGGACGGC	4.49	3.07	-0.271	2.11	0.561	4.35	3.33	3.05	0.789	1.85
